In the supplement of paper PMC11732987, “Enantioselective OTUD7B fragment discovery through chemoproteomics screening and high-throughput optimisation” (Communications Chemistry, 2025):

Legend:
Assay in all cases: log2 ratio of Biotin-Ahx-Ub-VS probe labelling (fragment/DMSO); higher = less target engagement (more negative = stronger competition), active = hit call of the paper (q ≤ 0.05, log2 ratio ≤ -1)
Conditions in all cases: compound concentration: 200 uM; treatment time: 3 h
USP42 = molecular target: T1, USP42 (UniProt Q9H9J4)
T1 sequence (whole entry): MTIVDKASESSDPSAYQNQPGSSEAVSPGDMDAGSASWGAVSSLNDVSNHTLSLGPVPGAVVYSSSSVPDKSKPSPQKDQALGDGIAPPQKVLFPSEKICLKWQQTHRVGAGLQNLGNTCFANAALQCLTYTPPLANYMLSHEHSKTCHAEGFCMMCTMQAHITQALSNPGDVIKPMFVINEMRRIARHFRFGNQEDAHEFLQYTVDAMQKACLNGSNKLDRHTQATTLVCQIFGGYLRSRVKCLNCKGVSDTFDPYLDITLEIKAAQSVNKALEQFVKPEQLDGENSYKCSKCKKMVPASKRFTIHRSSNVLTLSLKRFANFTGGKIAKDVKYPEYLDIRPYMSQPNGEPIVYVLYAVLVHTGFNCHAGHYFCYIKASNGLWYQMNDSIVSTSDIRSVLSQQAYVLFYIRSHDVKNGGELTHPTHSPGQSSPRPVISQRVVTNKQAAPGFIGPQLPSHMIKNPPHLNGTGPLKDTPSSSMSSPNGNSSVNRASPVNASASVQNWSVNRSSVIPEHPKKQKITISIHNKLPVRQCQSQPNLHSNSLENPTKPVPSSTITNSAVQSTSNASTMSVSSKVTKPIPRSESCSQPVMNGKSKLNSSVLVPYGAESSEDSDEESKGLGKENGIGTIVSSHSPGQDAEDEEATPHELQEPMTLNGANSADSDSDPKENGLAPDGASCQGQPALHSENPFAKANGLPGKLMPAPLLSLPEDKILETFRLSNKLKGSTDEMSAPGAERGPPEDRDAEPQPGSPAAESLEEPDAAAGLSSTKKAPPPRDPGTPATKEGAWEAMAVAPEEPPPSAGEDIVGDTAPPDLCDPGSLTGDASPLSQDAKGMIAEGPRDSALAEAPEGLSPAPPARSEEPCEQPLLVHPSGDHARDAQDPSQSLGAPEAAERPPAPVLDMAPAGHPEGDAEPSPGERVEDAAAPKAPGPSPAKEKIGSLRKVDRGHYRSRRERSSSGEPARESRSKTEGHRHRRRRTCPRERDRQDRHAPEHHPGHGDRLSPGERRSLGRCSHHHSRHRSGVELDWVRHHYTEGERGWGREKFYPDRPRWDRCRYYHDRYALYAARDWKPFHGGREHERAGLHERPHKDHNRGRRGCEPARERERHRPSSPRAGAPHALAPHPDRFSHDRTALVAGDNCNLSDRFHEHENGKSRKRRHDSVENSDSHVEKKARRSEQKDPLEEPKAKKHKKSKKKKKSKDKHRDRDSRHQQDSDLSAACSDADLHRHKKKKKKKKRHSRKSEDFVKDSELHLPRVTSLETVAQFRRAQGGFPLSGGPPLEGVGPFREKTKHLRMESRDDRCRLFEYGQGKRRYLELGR
Method in brief: (§1)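 Global-median-normalised Spectronaut label-free quantities were compared by unpaired t-test, and values are average log2 ratios of fragment over vehicle. Only proteins with ≥2 unique peptides were used. HEK293T lysate (495 µg per sample) was treated in triplicate with fragment at 200 µM or vehicle for 3 h and then with Biotin-Ahx-Ub-VS at 0.5 µM final for 1 h. Labelled DUBs were then NeutrAvidin-enriched, digested with LysC and trypsin, and run by diaPASEF LC-MS/MS.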

USP46 = USP46 (UniProt P62068)
Sequence of USP46 (P62068 whole entry): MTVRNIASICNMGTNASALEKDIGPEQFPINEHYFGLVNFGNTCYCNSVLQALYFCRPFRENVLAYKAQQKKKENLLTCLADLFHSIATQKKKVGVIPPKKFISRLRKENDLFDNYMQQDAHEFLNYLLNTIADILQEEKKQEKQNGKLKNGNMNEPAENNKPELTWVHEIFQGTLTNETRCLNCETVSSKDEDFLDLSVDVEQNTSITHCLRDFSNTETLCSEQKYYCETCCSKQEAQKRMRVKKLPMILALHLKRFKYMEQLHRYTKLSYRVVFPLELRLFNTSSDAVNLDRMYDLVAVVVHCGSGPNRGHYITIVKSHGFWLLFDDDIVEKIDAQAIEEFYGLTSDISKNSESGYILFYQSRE
Method in brief: as §1

USP47 = molecular target: T2, USP47 (UniProt Q96K76)
T2 sequence (whole entry): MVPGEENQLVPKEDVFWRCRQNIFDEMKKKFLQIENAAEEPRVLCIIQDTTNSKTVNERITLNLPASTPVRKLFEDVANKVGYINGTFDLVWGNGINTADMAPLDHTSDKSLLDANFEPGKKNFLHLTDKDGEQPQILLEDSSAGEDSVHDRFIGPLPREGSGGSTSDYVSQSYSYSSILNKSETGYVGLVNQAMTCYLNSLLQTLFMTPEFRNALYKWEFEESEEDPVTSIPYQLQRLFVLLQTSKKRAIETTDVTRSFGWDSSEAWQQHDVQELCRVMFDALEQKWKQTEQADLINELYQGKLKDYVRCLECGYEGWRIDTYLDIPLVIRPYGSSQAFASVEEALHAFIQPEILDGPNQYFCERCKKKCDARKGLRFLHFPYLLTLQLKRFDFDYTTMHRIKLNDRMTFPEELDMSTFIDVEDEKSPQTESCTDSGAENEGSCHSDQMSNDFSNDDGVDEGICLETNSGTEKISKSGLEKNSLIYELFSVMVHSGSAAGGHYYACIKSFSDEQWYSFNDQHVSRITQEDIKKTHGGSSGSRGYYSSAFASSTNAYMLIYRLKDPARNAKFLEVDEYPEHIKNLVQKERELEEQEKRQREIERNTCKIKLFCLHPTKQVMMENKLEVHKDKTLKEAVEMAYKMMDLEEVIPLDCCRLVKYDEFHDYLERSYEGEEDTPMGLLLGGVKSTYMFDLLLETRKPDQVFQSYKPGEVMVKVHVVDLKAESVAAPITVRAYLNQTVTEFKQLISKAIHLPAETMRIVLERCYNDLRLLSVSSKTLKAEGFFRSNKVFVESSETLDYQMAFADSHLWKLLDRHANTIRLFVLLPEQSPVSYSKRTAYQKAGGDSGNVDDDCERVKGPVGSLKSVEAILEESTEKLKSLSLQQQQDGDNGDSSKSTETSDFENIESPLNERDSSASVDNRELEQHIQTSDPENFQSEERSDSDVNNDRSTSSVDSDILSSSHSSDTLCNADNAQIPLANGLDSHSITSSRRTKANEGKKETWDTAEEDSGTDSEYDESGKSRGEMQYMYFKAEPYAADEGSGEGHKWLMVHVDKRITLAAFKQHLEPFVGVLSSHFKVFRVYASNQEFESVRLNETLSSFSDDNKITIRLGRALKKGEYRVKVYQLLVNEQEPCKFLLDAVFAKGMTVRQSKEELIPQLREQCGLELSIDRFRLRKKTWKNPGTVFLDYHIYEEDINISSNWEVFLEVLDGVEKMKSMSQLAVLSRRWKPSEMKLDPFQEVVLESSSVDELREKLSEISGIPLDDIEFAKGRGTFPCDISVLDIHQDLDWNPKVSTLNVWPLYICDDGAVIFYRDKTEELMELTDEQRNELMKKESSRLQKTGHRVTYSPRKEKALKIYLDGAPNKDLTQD
Method in brief: as §1

USP48 = molecular target: T3, USP48 (UniProt Q86UV5)
T3 sequence (whole entry): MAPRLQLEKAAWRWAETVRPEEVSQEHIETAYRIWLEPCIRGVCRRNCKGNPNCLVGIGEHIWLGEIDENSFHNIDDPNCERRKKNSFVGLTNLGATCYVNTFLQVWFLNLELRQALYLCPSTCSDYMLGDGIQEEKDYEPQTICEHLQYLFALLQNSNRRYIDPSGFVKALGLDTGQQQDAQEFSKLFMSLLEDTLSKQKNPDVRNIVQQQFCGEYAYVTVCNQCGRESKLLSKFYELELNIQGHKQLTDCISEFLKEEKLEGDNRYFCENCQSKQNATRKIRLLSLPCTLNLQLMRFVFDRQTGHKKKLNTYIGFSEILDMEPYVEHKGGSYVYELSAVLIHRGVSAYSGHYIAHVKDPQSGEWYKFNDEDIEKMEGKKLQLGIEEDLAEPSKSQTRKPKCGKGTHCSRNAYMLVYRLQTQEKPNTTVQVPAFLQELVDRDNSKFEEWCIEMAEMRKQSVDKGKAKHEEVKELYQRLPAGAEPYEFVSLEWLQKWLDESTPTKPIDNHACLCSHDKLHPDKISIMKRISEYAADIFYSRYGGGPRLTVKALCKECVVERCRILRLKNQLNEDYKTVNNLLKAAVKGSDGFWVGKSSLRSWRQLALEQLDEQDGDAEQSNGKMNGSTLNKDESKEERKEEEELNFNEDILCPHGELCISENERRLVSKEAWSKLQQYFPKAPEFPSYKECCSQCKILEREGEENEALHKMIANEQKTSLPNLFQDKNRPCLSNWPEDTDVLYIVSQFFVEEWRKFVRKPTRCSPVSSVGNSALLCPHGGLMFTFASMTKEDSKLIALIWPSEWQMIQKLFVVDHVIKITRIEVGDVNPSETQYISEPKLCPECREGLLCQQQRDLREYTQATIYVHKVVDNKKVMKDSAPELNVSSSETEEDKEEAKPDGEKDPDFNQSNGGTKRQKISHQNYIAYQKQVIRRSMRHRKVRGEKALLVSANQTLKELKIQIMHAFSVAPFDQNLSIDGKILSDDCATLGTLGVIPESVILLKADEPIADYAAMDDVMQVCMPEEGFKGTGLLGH
Method in brief: as §1

USP5 = molecular target: T4, USP5 (UniProt P45974)
T4 sequence (whole entry): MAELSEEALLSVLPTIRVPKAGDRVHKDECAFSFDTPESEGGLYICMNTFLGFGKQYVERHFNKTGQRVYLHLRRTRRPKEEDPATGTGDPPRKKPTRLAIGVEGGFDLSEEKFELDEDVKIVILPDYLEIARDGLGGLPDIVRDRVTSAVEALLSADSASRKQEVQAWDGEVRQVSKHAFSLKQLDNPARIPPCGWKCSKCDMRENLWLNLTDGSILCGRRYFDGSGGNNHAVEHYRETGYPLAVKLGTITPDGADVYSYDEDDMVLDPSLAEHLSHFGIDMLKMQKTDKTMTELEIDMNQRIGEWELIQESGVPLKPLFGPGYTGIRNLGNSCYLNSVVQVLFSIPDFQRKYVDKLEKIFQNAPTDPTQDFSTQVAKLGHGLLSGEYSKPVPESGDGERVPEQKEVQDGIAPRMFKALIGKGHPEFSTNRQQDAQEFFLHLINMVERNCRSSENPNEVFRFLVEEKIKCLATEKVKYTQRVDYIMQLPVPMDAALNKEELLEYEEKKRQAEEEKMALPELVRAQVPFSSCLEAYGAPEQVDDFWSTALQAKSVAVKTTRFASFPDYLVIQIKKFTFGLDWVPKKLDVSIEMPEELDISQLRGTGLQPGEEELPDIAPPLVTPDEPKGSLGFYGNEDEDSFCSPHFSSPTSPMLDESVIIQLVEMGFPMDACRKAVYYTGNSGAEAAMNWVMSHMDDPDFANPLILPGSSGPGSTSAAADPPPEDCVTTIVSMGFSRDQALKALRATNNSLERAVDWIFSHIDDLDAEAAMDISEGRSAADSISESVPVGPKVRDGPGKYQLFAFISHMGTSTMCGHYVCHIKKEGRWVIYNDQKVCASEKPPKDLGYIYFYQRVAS
Method in brief: as §1

USP54 = USP54 (UniProt Q70EL1)
Sequence of USP54 (Q70EL1 whole entry): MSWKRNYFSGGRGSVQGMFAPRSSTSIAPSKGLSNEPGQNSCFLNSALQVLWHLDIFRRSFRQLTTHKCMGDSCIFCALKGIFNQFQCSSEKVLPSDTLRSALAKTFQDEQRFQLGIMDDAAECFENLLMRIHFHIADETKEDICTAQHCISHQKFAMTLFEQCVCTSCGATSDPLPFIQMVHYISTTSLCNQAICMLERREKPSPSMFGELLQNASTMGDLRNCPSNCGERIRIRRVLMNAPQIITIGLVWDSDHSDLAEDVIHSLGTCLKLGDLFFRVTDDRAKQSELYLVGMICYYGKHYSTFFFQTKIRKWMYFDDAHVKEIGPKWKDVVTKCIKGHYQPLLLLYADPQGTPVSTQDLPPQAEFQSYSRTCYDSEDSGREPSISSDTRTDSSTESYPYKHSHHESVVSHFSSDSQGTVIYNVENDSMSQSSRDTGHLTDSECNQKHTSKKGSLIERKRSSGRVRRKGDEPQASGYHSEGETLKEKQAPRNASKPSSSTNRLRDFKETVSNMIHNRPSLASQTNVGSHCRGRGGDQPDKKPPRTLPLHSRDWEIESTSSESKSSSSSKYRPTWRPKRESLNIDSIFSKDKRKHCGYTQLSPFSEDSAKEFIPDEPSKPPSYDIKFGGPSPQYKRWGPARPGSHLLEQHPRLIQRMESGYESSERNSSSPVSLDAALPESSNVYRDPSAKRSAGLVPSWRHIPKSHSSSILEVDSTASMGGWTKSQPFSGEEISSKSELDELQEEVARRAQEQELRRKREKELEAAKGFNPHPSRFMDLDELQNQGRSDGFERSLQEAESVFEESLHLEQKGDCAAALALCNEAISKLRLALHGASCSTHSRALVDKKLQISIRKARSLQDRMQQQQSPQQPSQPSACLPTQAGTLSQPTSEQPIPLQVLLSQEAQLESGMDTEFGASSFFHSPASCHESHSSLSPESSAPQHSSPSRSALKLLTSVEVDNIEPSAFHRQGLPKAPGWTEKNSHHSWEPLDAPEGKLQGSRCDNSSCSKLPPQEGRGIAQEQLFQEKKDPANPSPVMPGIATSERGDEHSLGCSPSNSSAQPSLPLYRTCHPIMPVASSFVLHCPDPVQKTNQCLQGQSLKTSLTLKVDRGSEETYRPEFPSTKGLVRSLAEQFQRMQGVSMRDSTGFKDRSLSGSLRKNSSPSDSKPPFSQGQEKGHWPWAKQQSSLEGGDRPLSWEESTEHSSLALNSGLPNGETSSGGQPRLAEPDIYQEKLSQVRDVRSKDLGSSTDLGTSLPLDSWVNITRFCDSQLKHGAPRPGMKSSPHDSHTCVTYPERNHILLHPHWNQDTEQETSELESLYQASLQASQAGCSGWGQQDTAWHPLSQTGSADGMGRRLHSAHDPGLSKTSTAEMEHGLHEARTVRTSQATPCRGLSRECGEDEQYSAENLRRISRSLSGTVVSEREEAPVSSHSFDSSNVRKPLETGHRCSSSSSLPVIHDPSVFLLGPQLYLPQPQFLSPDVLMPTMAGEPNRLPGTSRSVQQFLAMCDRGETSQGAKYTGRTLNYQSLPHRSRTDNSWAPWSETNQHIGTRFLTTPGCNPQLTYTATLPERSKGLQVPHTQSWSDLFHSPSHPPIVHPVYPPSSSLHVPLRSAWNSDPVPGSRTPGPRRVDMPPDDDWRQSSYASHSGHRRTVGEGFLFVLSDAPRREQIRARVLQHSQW
Method in brief: as §1

USP7 = USP7 (UniProt Q93009)
Sequence of USP7 (Q93009 whole entry, looked up): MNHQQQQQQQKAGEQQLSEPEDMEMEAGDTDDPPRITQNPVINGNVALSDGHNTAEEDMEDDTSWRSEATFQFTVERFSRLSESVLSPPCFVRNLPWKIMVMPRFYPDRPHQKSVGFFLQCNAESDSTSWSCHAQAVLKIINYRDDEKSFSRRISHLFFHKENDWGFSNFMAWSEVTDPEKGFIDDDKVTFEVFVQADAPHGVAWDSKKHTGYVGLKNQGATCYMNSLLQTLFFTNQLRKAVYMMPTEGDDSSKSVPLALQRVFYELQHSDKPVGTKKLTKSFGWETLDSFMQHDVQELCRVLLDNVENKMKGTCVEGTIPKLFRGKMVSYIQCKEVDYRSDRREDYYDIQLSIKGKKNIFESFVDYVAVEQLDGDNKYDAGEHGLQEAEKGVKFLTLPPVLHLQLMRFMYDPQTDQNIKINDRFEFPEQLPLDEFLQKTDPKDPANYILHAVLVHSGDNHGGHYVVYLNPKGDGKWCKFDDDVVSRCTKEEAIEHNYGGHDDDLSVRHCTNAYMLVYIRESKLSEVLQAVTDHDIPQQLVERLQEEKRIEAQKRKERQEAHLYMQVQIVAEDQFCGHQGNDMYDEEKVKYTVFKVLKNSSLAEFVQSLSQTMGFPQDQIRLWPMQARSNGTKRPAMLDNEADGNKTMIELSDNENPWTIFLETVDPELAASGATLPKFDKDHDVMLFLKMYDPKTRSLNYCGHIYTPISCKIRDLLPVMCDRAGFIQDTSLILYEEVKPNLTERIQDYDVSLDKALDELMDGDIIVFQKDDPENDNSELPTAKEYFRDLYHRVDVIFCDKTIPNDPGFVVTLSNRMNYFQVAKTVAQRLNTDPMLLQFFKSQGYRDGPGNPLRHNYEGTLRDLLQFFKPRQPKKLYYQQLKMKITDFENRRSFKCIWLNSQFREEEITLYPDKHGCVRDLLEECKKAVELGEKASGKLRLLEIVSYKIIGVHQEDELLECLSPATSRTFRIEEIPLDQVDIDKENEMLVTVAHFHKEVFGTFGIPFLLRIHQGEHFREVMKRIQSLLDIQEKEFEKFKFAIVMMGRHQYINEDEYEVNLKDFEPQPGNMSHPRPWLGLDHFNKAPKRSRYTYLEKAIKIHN
Method in brief: as §1

USP8 = molecular target: T5, USP8 (UniProt P40818)
T5 sequence (whole entry): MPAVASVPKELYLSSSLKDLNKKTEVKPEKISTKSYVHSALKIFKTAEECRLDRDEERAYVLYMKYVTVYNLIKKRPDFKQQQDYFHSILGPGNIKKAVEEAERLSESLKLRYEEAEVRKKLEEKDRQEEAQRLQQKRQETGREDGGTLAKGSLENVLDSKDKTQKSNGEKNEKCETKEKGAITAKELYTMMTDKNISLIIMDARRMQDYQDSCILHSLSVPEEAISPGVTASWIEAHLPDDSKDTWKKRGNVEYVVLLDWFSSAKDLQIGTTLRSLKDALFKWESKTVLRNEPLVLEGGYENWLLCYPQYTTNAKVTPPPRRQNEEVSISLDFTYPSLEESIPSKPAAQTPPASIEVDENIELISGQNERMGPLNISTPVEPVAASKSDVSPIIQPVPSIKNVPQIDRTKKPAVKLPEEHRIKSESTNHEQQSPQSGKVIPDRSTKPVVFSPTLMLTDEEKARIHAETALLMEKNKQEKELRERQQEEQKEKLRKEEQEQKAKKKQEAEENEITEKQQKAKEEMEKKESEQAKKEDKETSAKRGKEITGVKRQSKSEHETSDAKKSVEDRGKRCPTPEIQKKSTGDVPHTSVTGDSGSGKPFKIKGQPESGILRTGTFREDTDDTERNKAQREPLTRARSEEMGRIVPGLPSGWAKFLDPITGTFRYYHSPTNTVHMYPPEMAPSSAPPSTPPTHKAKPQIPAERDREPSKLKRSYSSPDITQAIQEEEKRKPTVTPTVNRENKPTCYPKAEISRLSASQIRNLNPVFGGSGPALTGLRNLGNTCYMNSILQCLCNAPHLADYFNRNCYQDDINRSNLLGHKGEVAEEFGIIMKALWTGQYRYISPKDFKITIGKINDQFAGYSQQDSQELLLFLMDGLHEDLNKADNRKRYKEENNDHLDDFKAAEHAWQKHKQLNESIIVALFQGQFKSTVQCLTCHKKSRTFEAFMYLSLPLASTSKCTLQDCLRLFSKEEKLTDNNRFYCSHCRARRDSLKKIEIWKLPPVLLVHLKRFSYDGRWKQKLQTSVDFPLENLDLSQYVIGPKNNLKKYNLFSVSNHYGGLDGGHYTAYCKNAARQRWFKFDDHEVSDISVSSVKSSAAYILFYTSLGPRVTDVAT
Method in brief: as §1

USP9X = USP9X (UniProt Q93008)
Method in brief: as §1

UniProt O00487 = molecular target: UniProt O00487
Sequence of UniProt O00487 (O00487 whole entry): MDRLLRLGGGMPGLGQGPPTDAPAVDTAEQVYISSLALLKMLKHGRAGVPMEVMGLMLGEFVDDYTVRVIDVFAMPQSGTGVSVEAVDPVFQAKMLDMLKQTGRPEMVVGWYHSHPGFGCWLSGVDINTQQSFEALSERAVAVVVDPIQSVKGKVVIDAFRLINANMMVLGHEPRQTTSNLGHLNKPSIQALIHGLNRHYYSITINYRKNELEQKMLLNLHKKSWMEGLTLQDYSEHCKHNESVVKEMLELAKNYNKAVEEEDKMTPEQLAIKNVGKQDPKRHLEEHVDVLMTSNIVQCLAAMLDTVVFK
Method in brief: as §1

Measured: log2 ratio of Biotin-Ahx-Ub-VS probe labelling

O=C(CCl)NCC(=O)N1CCCC1
inactive: USP42 0.103 | USP46 0.0751 | USP47 0.107 | USP48 -0.00296 | USP5 0.205 | USP54 0.812 | USP7 -0.0345 | USP8 -0.434 | USP9X -0.168 | UniProt O00487 -0.0526
